Pf growth 96h: Primary qHTS for delayed death inhibitors of the malarial parasite plastid, 96 hour incubation. P. falciparum luciferase reporter growth, 96 h. Potency, µM (doses to about 28.7 µM), for the others: at the highest dose activity change, negative = inhibition, hits mostly inhibitors. 320,000 tested, 6.9% active; also: % is scaled to controls: 0 for no effect and ±100 for the full control effect
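P. falciparum expressing integrated firefly luciferase, in erythrocytes at 2% hematocrit, 0.05% parasitemia, incubated with compounds 96 h at 37 C, 5% CO2. Growth inhibition read as loss of luminescence; two-generation exposure targets delayed-death apicoplast inhibitors.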
Pf growth 48h: Primary qHTS for delayed death inhibitors of the malarial parasite plastid, 48 hour incubation; P. falciparum luciferase growth in erythrocytes, 48 h; Potency, µM (titrated, usually from 28.7 µM), for the others: top-dose activity change, negative = inhibition, most hits filed as inhibitors; 310,000 tested, 5.9% active; AID 504832, 2011; also: % is scaled to controls: 0 for no effect and ±100 for the full control effect
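First compound was added to culture medium, then infected red cells at 0.1% parasitemia and 2% hematocrit (final). After incubation at 37 C under 5% CO2, luciferase detection reagent was dispensed and light output recorded.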
NS1 inh: qHTS Assay for Inhibitors of Influenza NS1 Protein Function; Potency, µM (titrated, usually from 46.1 µM), without a hit: top-dose activity, positive = more growth; 270,000 tested, 0.4% active; AID 2326, 2010; calls by dose curve; also: actives are rising curves; nearly all actives have a fitted effect of over 50% in size
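S. cerevisiae expressing influenza A NS1, grown in glucose, washed, then diluted 1:100 into pH 6.0 -URA galactose medium with 23 nl compound. Growth recovery read as OD600; NS1-free strain serves as control.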
SARS PLP yeast: qHTS of Yeast-based Assay for SARS-CoV PLP | S. cerevisiae expressing SARS-CoV PLpro, growth rescue | Potency, µM (series often up to 32.9 µM), for the others: at the highest dose activity, positive = growth rescue, hits mostly activators | 330,000 tested, 0.19% active | AID 485353, 2010; calls by dose curve; also: 0% is about no effect; nearly all actives have a fitted effect of over 55% in size
* = called active by the depositor; ? = inconclusive; nt = no result given; ! = a repeat was not active; [ ] = dose if it differs, or a comment. An excerpt weighted towards active compounds, which were near 10% of everything screened. Unless noted, calls follow the shape of the dose curve; as a rule, active = well fitted inhibition curve with a large enough effect; inconclusive = small, poorly fitted or top-dose-only effect, or another doubt; inactive = no such curve, though single readings can be large or run the other way. Potency is read from the fitted curve at half-maximal effect.

SMILES	Pf growth 96h	Pf growth 48h	NS1 inh	SARS PLP yeast
O=C1/C(=N/n2cnnc2)c2ccccc2N1Cc1ccccc1	9.28µM*	-11.1%	-114.4%	-27.0%
Cc1cccc(NC(=O)CSc2nnc(CNC(=O)c3ccc(S(=O)(=O)N(C)C)cc3)n2-c2cccc(C)c2)c1	7.38µM*	?	-15.6%	18.6%
O=C(Nc1cccc(Cl)c1)NC1CCN(C2CCCCC2)C1 (configuration not stated)	11.7µM*	?	-10.1%	6.9%
CC(C)(CNC(=O)c1ccc(S(=O)(=O)Nc2ccc(Cl)cc2)cc1)N1CCOCC1	-7.6%	?	nt	-11.5%
COCCC(=O)N(Cc1ccc2c(c1)OCO2)C(C(=O)NC1CCCCC1)c1ccncc1 (configuration not stated)	0.1%	-2.4%	-4.8%	5.1%
CC1(c2cccc(Br)c2)NC(=O)N(CC(=O)Nc2ccc(S(N)(=O)=O)cc2)C1=O (configuration not stated)	-16.6%	?	24.3%	0.7%
COc1ccc(N(C)S(=O)(=O)c2cccc(C(=O)Nc3ccc(N4CCOCC4)cc3)c2)cc1	?	8.28µM*	nt	2.6%
CCCCNC(=O)c1cn(C)c2ccc(S(=O)(=O)N3CCOCC3)cc2c1=O	nt	nt	0.3%	nt
CCCn1c(=S)[nH]c2cc(C(=O)N(CCO)Cc3ccccc3)ccc2c1=O	-17.3%	25.0%	8.3%	nt
COc1ccccc1C(C)NC(=O)c1ccc(C)o1 (configuration not stated)	13.1µM*	nt	0.3%	0.2%
CCOC(=O)CSc1nnnn1-c1cc(OC)c(Cl)cc1OC	-17.3%	?	-0.4%	1.4%
CCOc1ccc(CCNC(=O)c2ccc3nc(N4CCOCC4)sc3c2)cc1OCC	-22.3%	?	3.2%	-1.6%
O=[N+]([O-])c1ccc2nc(-c3ccncc3)[nH]c2c1	5.22µM*	2.08µM*	0.9%	-0.1%
C/C(=N\NC1=NCCN1)c1ccc(N)c([N+](=O)[O-])c1	?	2.08µM*	0.7%	3.4%
O=C(Nc1cccc(Cl)c1)C1COc2ccccc2O1 (configuration not stated)	1.65µM*	-1.8%	-16.8%	-9.6%
C/C(=N\NC(=S)NCc1ccccc1)c1ccccc1F	-27.8%	?	nt	22.8%
CC(C)C[C@H](NC(=O)c1nc[nH]c1C(=O)NCc1ccc(CNC(=O)OC(C)(C)C)cc1)C(=O)OCc1ccccc1	?	?	?	1.6%
COc1ccc(OC)c(-n2nnnc2SCC(=O)NCCc2ccccc2)c1	9.28µM*	50.8%	0.7%	3.3%
COCc1c(C(=O)NCCOc2ccc(Cl)cc2)oc2ccccc12	?	?	nt	-5.6%
O=C(/C=C/c1ccc(O)c(O)c1)c1ccccc1O	9.8%	25.1%	-74.8%	-3.0%
O=C(C1CCC1)N(CCc1ccccc1)Cc1nc2ccccc2c(=O)[nH]1	5.4%	?	-11.7%	-9.3%
COc1cc(C)c(NC(=O)c2cc(C3CC3)nc3c2cnn3C(C)C)cc1OC	?	?	nt	-5.7%
O=C(CSc1nc2cccnc2n1Cc1ccccc1)N1CCCC1	?	6.6%	-1.5%	-2.1%
C=C(C)CNC(=S)NN=C1c2ccccc2-c2ccccc21	?	2.3%	nt	5.6%
CC(C)CC(=O)Nc1nnc(CSCc2ccc(F)cc2)s1	?	-6.6%	-3.0%	-0.4%
SMILES	Pf growth 96h	Pf growth 48h	NS1 inh	SARS PLP yeast
Cc1cccc(N2CCN(C(=O)c3cc(S(=O)(=O)N(C)C)ccc3N3CCCC3)CC2)c1C	-7.9%	0.0%	4.6%	2.5%
Cc1ccc(NC(=O)C2CC(O)CN2C(=O)OCc2ccccc2)cc1C (configuration not stated)	?	?	-2.6%	-0.3%
COC(=O)C1=CNC=C(C(=O)OC)C1c1ccccc1Cl	10.4%	-24.6%	-3.5%	0.0%
CCOCCCNC(=O)C1CCC(CNS(=O)(=O)c2cccc3nsnc23)CC1 (configuration not stated)	3.7µM*	2.5%	-5.4%	5.1%
CCN[C@@H]1C[C@H](N)[C@H](O[C@H]2OC(CN)=CC[C@H]2N)[C@@H](O)[C@H]1O[C@H]1OC[C@@](C)(O)[C@@H](NC)[C@@H]1O	2.7%	-1.2%	nt	nt
O=C(c1cccc(NS(=O)(=O)c2ccc(F)c(F)c2)c1)N1CCCCC1	19.2%	13.5%	nt	-4.1%
Cc1ccc(-n2cc(C(=O)c3cc(Cl)ccc3O)cc(C#N)c2=O)cc1	?	3.29µM*	-47.9%	-61.7%
O=C(COC(=O)c1ccc[nH]c1=O)NC1CC1	nt	nt	nt	-3.3%
COc1ccc(CCNC(=O)/C=C/c2ccc(S(=O)(=O)N3CCOCC3)cc2)cc1	?	-17.0%	nt	-2.1%
Cc1ccc(S(=O)(=O)/N=C2\C=C(Nc3cccc(C(=O)O)c3)C(=O)c3ccccc32)cc1	-9.4%	4.65µM*	-20.9%	-0.7%
C[C@H](CO)N1C[C@H](C)[C@@H](CN(C)S(C)(=O)=O)Oc2c(NC(=O)c3ccncc3)cccc2C1=O	nt	nt	nt	1.4%
O=C(Nc1ccccc1Cl)C(=O)c1cn(CC(=O)N2CCOCC2)c2ccccc12	11.7µM*	139.4%	4.8%	-0.7%
Cc1ccc(CN2C(=O)C(Cc3ccccc3)Nc3ncnc(N4CCN(c5ccccc5)CC4)c32)cc1 (configuration not stated)	4.65µM*	1.85µM*	nt	-24.7%
COc1ccc(-n2c(O)c(C=Nc3ccccc3)c3ccccc3c2=O)cc1	-7.5%	-3.0%	nt	-0.1%
COc1ccc(S(=O)(=O)N2CCOCC2)cc1NC(=O)COC(=O)C1COc2ccccc2O1 (configuration not stated)	39.7%	16.9%	-18.0%	20.8%
CN(Cc1ccccc1)Cc1nc2c([nH]1)c(=O)n(C)c(=O)n2C	10.4µM*	?	1.9%	3.3%
Cc1oncc1C(=O)Nc1ccc(C(F)(F)F)cc1	4.55µM*!	?	-27.8%	-3.0%
O=C(CN1CCN(S(=O)(=O)/C=C/c2ccccc2)CC1)Nc1ccccc1N1CCOCC1	3.7µM*	?	-7.5%	-4.7%
CN(C)C(=S)SC(=S)N(C)C	3.38µM*	5.36µM*	nt	nt
O=C(COc1ccc(Cl)cc1)Nc1cc2c3c(c1)CC(=O)N3CCC2	?	-12.4%	nt	-7.0%
Cc1c(C=O)c2ccccc2n1CCOc1ccccc1F	8.28µM*	?	-10.8%	?
COc1ccc(C2=C(Nc3ccc(C)cc3)c3ccccc3C2=O)cc1	-15.1%	0.828µM*	10.9%	-5.4%
CC(CCc1ccco1)N(C)S(=O)(=O)c1csc(C(N)=O)c1 (configuration not stated)	?	?	-3.9%	-0.1%
NNC(=O)CSc1c(-c2ccccc2)c2cc(Cl)ccc2[nH]c1=O	13.1µM*	?	17.1%	-0.5%
CCOC(=O)c1c(NC(=O)CN2CCOCC2)sc2c1CCCC2	nt	nt	-62.6%	?
CSc1ccccc1C(=O)C1CCCN(Cc2cnn(-c3ccccc3)c2)C1 (configuration not stated)	135.4%	?	-4.1%	0.3%
O=C(c1ccccc1)c1coc2c1C(=O)c1ccccc1C2=O	-16.2%	?	nt	-0.7%
